Screening data (PubChem BioAssay)
Rows were chosen to be rich in hits. Some 7.3% of all compounds tested hit in one or more screens of this group.
KinaseGlo FLuc: counter-screen: inhibitors of Kinase-Glo firefly luciferase; Q27757; Kinase-Glo luciferase, ATP luminescence, 8 min; Potency, µM (highest dose often 38.3 µM), for the others: at the top dose activity change, negative = inhibition, usual class: inhibitors; actives 0.28% (n = 200,000); also: % is scaled to controls: 0 for no effect and ±100 for the full control effect; nearly all actives have a fitted effect of over 60% in size
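Inhibition of Kinase-Glo luciferase light generation was assessed at 10 uM ATP in pH 7.2 imidazole buffer, with luminescence measured after eight minutes at ambient temperature.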
NPC1 promoter act: NPC1 promoter activation | Huh7 NPC1 promoter luciferase reporter, 24 h | Potency, µM (top dose mostly 9.22 µM), without a hit: at the highest dose activation, actives largely listed as activators | actives 2.4% (n = 320,000) | AID 485313; also: % of control where 0% means no effect; nearly all actives have a fitted effect of over 60% in size
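Compounds in DMSO were transferred onto Huh7 NPC1-luciferase reporter cells pre-incubated 2 h; after 24 h at 37 °C, Amplite reagent was dispensed and luminescence recorded 10 min later.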
SMN2 splice up: increases expression of the SMN2 splice variant; actives 2.8% (n = 210,000); HEK293 SMN2-luciferase splicing reporter, luminescence, 30-36 h; Potency, µM (doses to about 46.1 µM), inactives show at the highest dose activity change, positive = activation, actives largely listed as activators; also: % of control where 0% means no effect; nearly all actives have a fitted effect of over 55% in size
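HEK293 cells carry an SMN2 […]–luciferase reporter in which exon 7 inclusion puts luciferase in frame. Cells were plated 10-12 h before compound addition, then incubated 30-36 h at 37C. ONE-Glo luminescence was read; sodium butyrate at 4.5 mM final served as control.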
Rab9 promoter act: Rab9 promoter activation. Huh7 Rab9 promoter-luciferase reporter, luminescence, 24 h. Potency, µM (series often up to 9.22 µM), without a hit: at the highest dose activation, negative = inhibition, most hits filed as activators. actives 2.8% (n = 320,000). AID 485297; also: % of control where 0% means no effect; nearly all actives have a fitted effect of over 60% in size
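Steps: seed 1500 Huh7 Rab9-luc cells per well, rest 2 h at 37 °C; add compound in DMSO; incubate 24 h; add luciferase reagent, 10 min ambient; read luminescence.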
FLuc counter: counter-screen for miR-21 project: firefly luciferase inhibitors or activators | actives 6.9% (n = 360,000) | AID 588342 | P08659 | Potency, µM (doses to about 57.5 µM), without a hit: top-dose activity change, negative = inhibition, most hits filed as inhibitors | purified FLuc, Km substrates, luminescence inhibition;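 also: plate controls were vehicle for no effect and reference inhibitor for full effect; nearly all actives have a fitted effect of over 55% in size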
Target sequence (P08659 whole entry, looked up): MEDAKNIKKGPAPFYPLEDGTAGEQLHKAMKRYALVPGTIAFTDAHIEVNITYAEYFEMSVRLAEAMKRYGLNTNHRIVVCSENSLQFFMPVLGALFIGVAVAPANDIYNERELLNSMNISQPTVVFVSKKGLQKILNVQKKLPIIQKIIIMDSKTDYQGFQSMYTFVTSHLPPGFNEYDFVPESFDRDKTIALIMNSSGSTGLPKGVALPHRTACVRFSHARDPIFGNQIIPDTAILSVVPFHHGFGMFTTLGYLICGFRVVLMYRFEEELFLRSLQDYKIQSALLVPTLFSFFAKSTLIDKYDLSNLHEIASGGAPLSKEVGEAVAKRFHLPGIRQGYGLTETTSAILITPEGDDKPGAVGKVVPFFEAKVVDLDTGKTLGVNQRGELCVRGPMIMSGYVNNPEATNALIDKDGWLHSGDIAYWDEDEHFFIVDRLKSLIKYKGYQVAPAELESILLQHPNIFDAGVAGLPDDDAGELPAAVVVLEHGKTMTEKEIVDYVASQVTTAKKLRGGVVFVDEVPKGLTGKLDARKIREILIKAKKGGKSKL
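Purified P. pyralis luciferase, 10 nM final, with Km-level 10 uM D-luciferin and 10 uM ATP in 50 mM Tris acetate pH 7.5, 10 mM Mg acetate, 0.01% Tween-20, 0.05% BSA; 6-point qHTS titration about 60 µM downward; luminescence read.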
ELG1 genotoxic: inducers of genotoxicity in HEK293T ELG1-luciferase cells | HEK293T ELG1-luciferase reporter, luminescence, 16 h | AID 504466 | Potency, µM (series often up to 46 µM), for the others: top-dose activity change, positive = activation, actives largely listed as activators | actives 1.3% (n = 330,000); also: % of control where 0% means no effect; nearly all actives have a fitted effect of over 60% in size
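Genotoxic stress is detected as increased luminescence from luciferase-tagged ELG1 in HEK293T cells, measured with ONE-Glo after a 16 hr treatment at 37 °C.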
* marks the source's active call; other numbers are inactive results; u = inconclusive; x = no result given. Calls follow the shape of the dose curve; as a rule, active = well fitted curve in the direction sought with a large enough effect; inconclusive = small, poorly fitted or top-dose-only effect, or another doubt; inactive = no such curve, though single readings can be large; an effect the other way counts as inactive or inconclusive. Potency is read from the fitted curve at half-maximal effect.

SMILES	KinaseGlo FLuc	NPC1 promoter act	SMN2 splice up	Rab9 promoter act	FLuc counter	ELG1 genotoxic
O=C(CC(=O)N/N=C/c1ccc(F)cc1)N/N=C/c1ccc(F)cc1	x	1.4%	x	2.4%	15.1µM*	-3.6%
Cc1cccc(C(=O)NCC2CCCO2)c1 (stereo unspecified)	-0.4%	-0.2%	14.1%	1.5%	3.3%	0.0%
Cc1cccc(NC(=O)CSc2nc(=O)n(CCN3CCOCC3)c3c2CCC3)c1	x	x	x	x	1.4%	x
COc1ccccc1NC(=O)c1ccc(CSc2ncccn2)cc1	-10.2%	-1.0%	x	-1.1%	16.9µM*	4.8%
Cc1cc2ccccc2n1CCNC(=O)c1ccccc1	-8.3%	u	-54.1%	u	21.3µM*	5.0%
COc1ccc2c(Sc3ccccc3)c(C(=O)NCCN(C)C)[nH]c2c1	x	x	x	x	4.78µM*	x
Cc1ccc(CCNC(=O)C2CC(c3ccccc3[N+](=O)[O-])=NO2)cc1 (stereo unspecified)	0.3%	-2.4%	-6.2%	-4.3%	-1.4%	-0.9%
CN(C(=O)/C=C/c1cnc2ccccc2c1)C1CCCCC1	-2.3%	1.58µM*	3.16µM*	1.12µM*	4.26µM*	-0.9%
COc1cc(C(c2c(C)[nH][nH]c2=O)c2c(C)[nH][nH]c2=O)ccc1OCc1ccc([N+](=O)[O-])cc1	20.0%	18.6%	17.8µM*	-0.4%	-19.7%	18.4µM*
Cn1c(CNC(=O)c2ccc(F)cc2)nc2ccccc21	-1.6%	1.7%	-0.7%	-5.1%	-0.6%	0.6%
COc1ccc2occ(C(=O)c3cccs3)c2c1	-10.1%	u	-12.4%	u	6.01µM*	6.51µM*
O=C(/C=C\Nc1ccc2c(c1)OCO2)c1ccc(Cl)s1	-7.7%	0.398µM*	3.55µM*	0.316µM*	0.239µM*	0.82µM*
CCOc1ccc2nc(N3CCC(C(=O)N4CCN(c5ccccn5)CC4)CC3)sc2c1	3.6%	-0.8%	-86.4%	-14.8%	10.7µM*	7.31µM*
Cc1cc(C(=O)COC(=O)c2ccc3c(c2)OCO3)c(C)n1CC1CCCO1 (stereo unspecified)	-9.2%	1.58µM*	18.4%	1.26µM*	2.13µM*	u
COc1cccc(OCc2cc(C(=O)NC3CCOCC3)no2)c1	x	u	x	u	23.9µM*	u
CCOC(=O)Nc1ccc2nc(N3CCCCCC3)sc2c1	x	u	x	u	7.57µM*	10.3µM*
COc1cc(NC(=O)c2nc3nc(C)cc(C(F)F)n3n2)c(OC)cc1Cl	x	x	-5.9%	x	2.2%	x
O=C(Nc1ccc(CSc2ccccc2)cc1)c1ccccc1	-13.6%	13.9%	13.9%	20.5%	4.0%	2.6%
O=C(O)c1ccc(/C=N/Nc2ncc(Cl)cc2Cl)cc1	x	16.0%	x	26.4%	u	7.7%
CCOc1ccc(N=Nc2c(=O)[nH]n3c(=O)cc(C)[nH]c23)cc1	u	u	u	2.82µM*	4.78µM*	u
O=C(Cc1cccs1)Nc1ccc(F)cc1F	x	-2.7%	x	-4.6%	1.9%	-2.9%
COc1ccccc1C(=O)/C=C/c1ccc(N2CCCCC2)c([N+](=O)[O-])c1	0.0%	u	-84.1%	u	6.01µM*	u
Cn1c(SCC(=O)c2ccccc2)nnc1-c1cccc(N)c1	12.8%	25.4%	16.6%	u	23.9µM*	u
CN(C)c1ccc(/C=N/n2ncc3ccccc32)cc1	-11.2%	23.5%	8.91µM*	u	10.7µM*	u
O=C(O/N=C\c1ccc(N2CCCCC2)c([N+](=O)[O-])c1)c1ccc(Cl)cc1Cl	3.9%	-4.1%	-8.6%	-8.0%	-1.2%	-2.5%
SMILES	KinaseGlo FLuc	NPC1 promoter act	SMN2 splice up	Rab9 promoter act	FLuc counter	ELG1 genotoxic
CC(=O)NS(=O)(=O)c1ccc(NC(=O)/C=C/c2cn(-c3ccccc3)nc2-c2ccccc2)cc1	4.2%	-2.8%	7.6%	-3.8%	9.53µM*	0.5%
C/C=C/C1=Cc2ccccc2C(C(C(=O)OC)C(=O)OC)N1C(=O)OC (stereo unspecified)	-2.0%	x	-4.1%	x	x	x
CCOc1ccc(N=Nc2c(N)[nH][nH]c2=O)cc1	u	u	u	u	10.7µM*	u
COc1ccccc1CNS(=O)(=O)c1ccc2c(c1)NC(=O)C(C)C(=O)N2 (stereo unspecified)	x	x	x	x	-8.8%	x
N#C/C(=N/Nc1ccccc1F)C(=N)N1CCOCC1	-1.8%	23.4%	4.6%	22.9%	-19.7%	4.6%
COc1cc(-c2nnc(-c3cccs3)o2)cc(OC)c1OC	1.8%	5.1%	u	5.6%	-1.5%	5.7%
